This is a sample that favours compounds with a hit; in the whole collection about 7% have one here.
DRD3 antagonist: antagonists of human D3 dopamine receptor; P35462; D3R cells, DiscoveRx beta-arrestin luminescence, antagonist mode; stronger effect = lower value; max response, negative = inhibition, %; 360,000 tested, 2.5% active; in the data active = max response below about -50%; inconclusive = no clear call, values can overlap the other calls; note: % is set by controls: 0 for no effect and ±100 for the full control effect
Target sequence (P35462 whole entry, looked up): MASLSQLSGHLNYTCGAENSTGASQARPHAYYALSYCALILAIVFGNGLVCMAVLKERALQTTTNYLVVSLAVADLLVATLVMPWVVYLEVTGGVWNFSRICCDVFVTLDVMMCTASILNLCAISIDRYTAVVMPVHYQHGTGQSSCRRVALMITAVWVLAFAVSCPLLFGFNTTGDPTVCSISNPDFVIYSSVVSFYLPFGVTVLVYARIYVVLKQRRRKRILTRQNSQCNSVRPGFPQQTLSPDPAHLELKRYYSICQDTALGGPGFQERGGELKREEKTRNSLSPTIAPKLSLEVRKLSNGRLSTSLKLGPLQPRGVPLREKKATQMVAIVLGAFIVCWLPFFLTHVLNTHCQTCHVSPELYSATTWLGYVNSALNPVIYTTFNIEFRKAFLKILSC
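Cells plated overnight at 1500 cells/well, then exposed to library compounds with dopamine controls for 90 minutes at 37 degrees C. DiscoveRx reagent added for 30–60 minutes at room temperature; luminescence read, quantitative HTS format.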
a7 integrin act: activators of alpha7 integrin expression for muscular dystrophy. Potency, µM (titrated, usually from 38.3 µM), for inactives: top-dose activation, hits mostly activators. 350,000 tested, 0.064% active. AID 624291. alpha7betagal myoblasts, beta-gal FDG fluorescence, 48 h;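 note: potency is the fitted concentration of half-maximal effect; 100% = response of the positive control SU9516; nearly all actives have a fitted effect of over 60% in size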
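Alpha7betagal+/- myoblasts (passage 13) were plated 16-24 hr, then exposed to compounds (1:260 dilution of DMSO stock) for 48 hours at 37C. After MPER lysis, β-galactosidase reporter activity was read as FDG fluorescence (ex 480/em 540) after 30 minutes.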
S2 tox: cell viability loss in ATXN counter-screen; S2 cells (HEK-293 line with an ATXN2-luciferase reporter) viability, CellTiter-Fluor protease fluorescence, 24 h; Potency, µM (doses to about 56.7 µM), usual class: cytotoxic; 400,000 tested, 0.49% active; AID 651635; note: potency is the fitted concentration of half-maximal effect; nearly all actives have a fitted effect of over 40% in size
ATXN2 expr inh: ATXN2 expression inhibition. 360,000 tested, 0.72% active. HEK-293 ATXN2-luciferase reporter, luminescence, 24 h. Potency, µM (top dose mostly 57 µM), inactives show top-dose activity change, negative = inhibition, actives largely listed as inhibitors. AID 1745845; note: potency is the fitted concentration of half-maximal effect; % is set by controls: 0 for no effect and ±100 for the full control effect; nearly all actives have a fitted effect of over 55% in size
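qHTS (up to 57 uM final) was run with 24 h compound exposure of reporter cells at 37 °C. Each well was multiplexed: SteadyGlo luminescence measured ATXN2-luciferase expression after a fluorogenic Gly-Phe-AFC viability readout (25 uM final).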
D3 ag: agonists of human D3 dopamine receptor; P35462; D3R DiscoveRx beta-arrestin cells, luminescence, 90 min; max activation, %; 410,000 tested, 0.58% active; AID 652048; in the data active = max activation above about 30%; note: 0% is about no effect
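Cells at 1500/well, incubated overnight, then treated with pinned compounds (dopamine as control) for 90 min at 37 degrees C. DiscoveRx reagent added for 30 - 60 minutes at room temperature; luminescence read.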
IL1B secr inh: inhibitors of inflammasome signaling (IL-1 beta secretion) | THP-1 LPS/ATP IL-1B secretion, AlphaLISA, 16 h; stronger effect = lower value | activity change, % at 57.5 µM | 360,000 tested, 4.7% active; in the data active = activity change below about -50%; inconclusive = mostly about -30% to -49%; note: % is set by controls: 0 for no effect and ±100 for the full control effect
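Secreted IL-1B measured by AlphaLISA bead assay after 16 h compound exposure of THP-1 cells; compounds (final up to 57.5 uM) added 1 h before LPS (250 ng/mL) and ATP (1.25 mM) stimulation; lower signal means less secretion.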
The depositor's hits bear a star; [ ] = dose if it differs, or a comment. Unless noted, calls come from the whole dose curve; as a rule, active = well fitted curve in the direction sought with a large enough effect; inconclusive = small, poorly fitted or top-dose-only effect, or another doubt; inactive = no such curve, though single readings can be large; an effect the other way counts as inactive or inconclusive.

Results for COC(=O)c1cn(C(C)C(=O)NCc2ccco2)c2ccccc12 (stereo not given) ?
DRD3 antagonist: 18; a7 integrin act: 1%; S2 tox: inactive; ATXN2 expr inh: -15%; D3 ag: 1; IL1B secr inh: 29

What do the screens show for `Cc1[nH]nc2c1C(c1ccc(-c3ccccc3C#N)o1)C(C#N)=C(N)O2` (stereo not given)?
DRD3 antagonist: 13; a7 integrin act: -15%; S2 tox: inactive; ATXN2 expr inh: -31%; D3 ag: 4; IL1B secr inh: -56*

How did COc1cccc(OCC(O)CN2CCC(C)CC2)c1 (stereo not given) do in these assays?
DRD3 antagonist: 11; a7 integrin act: -17%; S2 tox: inactive; ATXN2 expr inh: -21%; D3 ag: -31; IL1B secr inh: 3

How did CCNS(=O)(=O)c1ccc(CCC(=O)N2CCc3ccccc3C2)cc1 do in these assays?
DRD3 antagonist: -72*; a7 integrin act: 4%; ATXN2 expr inh: 0%; D3 ag: 4; IL1B secr inh: 0

Results for NC(=O)c1cc(Br)cc2c3c([nH]c12)CCCC3 ?
DRD3 antagonist: 13; a7 integrin act: -25%; S2 tox: inactive; ATXN2 expr inh: -15%; D3 ag: -7; IL1B secr inh: -81*

What do the screens show for `Cc1ccc(NC(=O)c2cc(S(=O)(=O)N3CCOCC3)ccc2Cl)cc1S(=O)(=O)N1CCOCC1`?
DRD3 antagonist: 3; a7 integrin act: -12%; S2 tox: inactive; ATXN2 expr inh: 10%; D3 ag: 2; IL1B secr inh: 31

How did COc1ccc(-c2csc(C(C)(O)c3cccc(OC)c3)n2)cc1 (stereo not given) do in these assays?
DRD3 antagonist: 16; S2 tox: inactive; ATXN2 expr inh: 10%; D3 ag: 6; IL1B secr inh: 9

How did CC(=O)c1ccc(S(=O)(=O)N2CCN(C(=O)c3ccc(-n4nc(C)c(Cl)c4C)cc3)CC2)cc1 do in these assays?
DRD3 antagonist: 18; a7 integrin act: 0%; S2 tox: inconclusive; D3 ag: 77*; IL1B secr inh: -14

How did OCCCNc1cc(-c2ccccc2)nc2cc(-c3ccc(F)cc3)nn12 do in these assays?
DRD3 antagonist: 1; a7 integrin act: 17%; S2 tox: inactive; ATXN2 expr inh: -21%; D3 ag: -6; IL1B secr inh: -91*

What do the screens show for `COc1ccc(S(=O)(=O)N2CCCCC2)cc1NC(=O)Cn1cnc2ccccc2c1=O`?
DRD3 antagonist: 0; a7 integrin act: 11%; S2 tox: inactive; ATXN2 expr inh: 3%; D3 ag: -1; IL1B secr inh: -7

How did O=S(=O)(NCCN1CCOCC1)c1ccc2ccccc2c1 do in these assays?
DRD3 antagonist: -12; a7 integrin act: 8%; S2 tox: inactive; ATXN2 expr inh: -8%; D3 ag: -1; IL1B secr inh: -17

What do the screens show for `Cc1cccc(N2CCN(Cc3cc(=O)oc4cc(C)ccc34)CC2C)c1` (stereo not given)?
D3 ag: 0

How did Cc1cccc(-c2ocnc2C(=O)Nc2ccccc2C(=O)N2CCCC2)c1 do in these assays?
DRD3 antagonist: -10; a7 integrin act: -18%; S2 tox: inactive; ATXN2 expr inh: -24%; D3 ag: -1; IL1B secr inh: 36

How did O=c1[nH]c(=O)n(C2C[C@H](O)[C@@H](CO)O2)cc1C(F)(F)F (stereo not given in full) do in these assays?
DRD3 antagonist: 14; S2 tox: inconclusive; ATXN2 expr inh: inconclusive; D3 ag: 19; IL1B secr inh: 57

What do the screens show for `COc1cc2c(cc1OC)C(C)N(C(=S)NC(=O)c1ccccc1)CC2` (stereo not given)?
DRD3 antagonist: 17; a7 integrin act: 2%; S2 tox: inconclusive; ATXN2 expr inh: 0%[11.3 µM]; D3 ag: 10; IL1B secr inh: 30

Results for Cc1cc(OCC(=O)N(Cc2ccc(N(C)C)cc2)C2CCS(=O)(=O)C2)cc(C)c1Cl (stereo not given) ?
S2 tox: inconclusive; ATXN2 expr inh: inconclusive; D3 ag: -9

Assay outcomes: PubChem, National Center for Advancing Translational Sciences (NCATS)
